Compound activity: PubChem BioAssay, National Center for Advancing Translational Sciences (NCATS)
PMP22 txn = modulators of PMP22 gene transcription in S16 Schwann cells; Potency, µM (doses to about 57.5 µM), for inactives: at the highest dose activity change, negative = inhibition, actives largely listed as inhibitors; AID 1508649; S16 Pmp22-F2sN Schwann cells, FLuc/NLuc coincidence luminescence, 24 h; 43,000 compounds, 2% hits; active = clear falling dose curves in both reporters; inconclusive = both reporters move, but less clearly or upward; inactive = either reporter flat; the % is the NLuc reporter signal; note: potency is the fitted concentration of half-maximal effect; % is set by controls: 0 for no effect and ±100 for the full control effect
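Schwann cells carrying the coincidence reporter were exposed to library compounds for 24 h at 37C, then lysed and read for FLuc and, after quenching, NLuc luminescence on a CCD imager.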
HTT-AS promoter = activates huntingtin-antisense promoter activity; HEK293 HTT-AS promoter firefly luciferase reporter, 24 h; response scale: percent change from vehicle, -100% = no light; 48,000 compounds, 0.24% hits; AID 1508624; Potency, µM (highest dose often 57.5 µM), inactives show top-dose activity change, positive = activation, usual class: activators; note: potency is the fitted concentration of half-maximal effect; nearly all actives have a fitted effect of over 55% in size
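Firefly luciferase signal from promoter-reporter HEK293 cells was scaled between vehicle (0%) and zero RLU (-100%). Compounds were tested at final concentrations of up to 57.5 uM over 24 h at 37 degrees C. PTC124 at 50 uM final served as control inhibitor.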
S16 viability = cytotoxicity in S16 Pmp22-F2sN Schwann cells | 43,000 compounds, 0.48% hits | AID 1508642 | Potency, µM (highest dose often 57.5 µM), without a hit: at the highest dose activity change, negative = cytotoxicity, hits mostly cytotoxic | S16 Pmp22-F2sN Schwann cells viability, CellTiter-Glo, 24 h; note: potency is the fitted concentration of half-maximal effect; % is set by controls: 0 for no effect and ±100 for the full control effect; nearly all actives have a fitted effect of over 65% in size
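S16 Pmp22-F2sN Schwann cells (500-1,000/well) in phenol-red-free DMEM with 10% FBS received 23 nL compound by pin tool for 24 h at 37 °C. Viability was then read as CellTiter-Glo luminescence after 15 min at room temperature.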
pS6 MEF inh = reduces mTORC1 signaling in Tsc2 and p53 null MEF cells. Tsc2-/- p53-/- MEF, phospho-rpS6 immunofluorescence/PI, 24 h. Potency, µM (top dose mostly 38.3 µM), for the others: at the highest dose activity change, negative = inhibition, actives largely listed as inhibitors. 44,000 compounds, 0.78% hits;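 note: potency is the fitted concentration of half-maximal effect; plate controls were DMSO for no effect and rapamycin for full effect; nearly all actives have a fitted effect of over 50% in size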
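Tsc2-/-, p53-/- MEFs (empty-vector stable line) in DMEM + 10% FBS were treated with compounds 24 h at 37 degree Celsius, fixed, and immunostained for phospho-rpS6 (Alexa-488) with propidium iodide counterstain. Laser-scanning cytometry gave % positive cells, normalized against 7.5 nM rapamycin and DMSO.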
HTT prom inh = HTT promoter inhibition; HEK293 HTT promoter firefly luciferase reporter, 24 h; 48,000 compounds, 0.93% hits; Potency, µM (top dose mostly 57.5 µM), for the others: at the highest dose activity change, negative = inhibition, hits mostly inhibitors; note: potency is the fitted concentration of half-maximal effect; nearly all actives have a fitted effect of over 50% in size
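HEK293 luciferase promoter-reporter cells (2,500/well) plated 24 h, then compounds added at up to 57.5 uM final for 24 h at 37 °C. Firefly luminescence by Dual-Glo, normalized to vehicle (0%) and zero RLU (-100%).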
OvCa metastasis = inhibitors of ovarian cancer cell adhesion and invasion in omental model; SKOV3ip1-GFP adhesion/invasion on 3D omental model, fluorescence; 46,000 compounds, 0.1% hits; Potency, µM (titrated, usually from 45.8 µM), inactives show top-dose activity change, negative = inhibition, hits mostly inhibitors;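 note: potency is the fitted concentration of half-maximal effect; plate controls were DMSO wells for no effect and tomatine positive control wells for full effect; nearly all actives have a fitted effect of over 65% in size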
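qHTS, 4-pt dose (0.36-46 umol/L); SKOV3ip1-GFP, 1,200 cells/well, no FBS; primary omental fibroblast/mesothelial co-culture 48 h pre-grown; 2 h RT + 16 h 37 C; PBS wash, 4% PFA; GFP count 488/509 nm.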
NLuc sat counter = inhibits NanoLuc at saturating substrate, PMP22 counter-screen; AID 1508638; shares compounds with PMP22 txn; Secreted NLuc enzyme (filtered S16 cell medium), Nano-Glo luminescence; 690 compounds, 4% hits; Potency, µM (top dose mostly 57.5 µM), for the others: at the highest dose activity change, negative = inhibition, actives largely listed as inhibitors; note: potency is the fitted concentration of half-maximal effect; % is set by controls: 0 for no effect and ±100 for the full control effect
NLuc Km counter = inhibits NanoLuc under Km conditions, PMP22 counter-screen; 690 compounds, 5% hits; secreted NLuc enzyme, coelenterazine luminescence, Km conditions; shares compounds with PMP22 txn; Potency, µM (highest dose often 57.5 µM), inactives show top-dose activity change, negative = inhibition, most hits filed as inhibitors; AID 1508639; note: potency is the fitted concentration of half-maximal effect; % is set by controls: 0 for no effect and ±100 for the full control effect
FLuc ctr PMP22 = counter-screen for PMP22 expression modulators: firefly luciferase inhibition. Potency, µM (top dose mostly 57.5 µM), inactives show at the top dose activity, negative = inhibition, hits mostly inhibitors. AID 1508640. purified P. pyralis FLuc, luminescence, 10 min. 690 tested, under 10 active. shares compounds with PMP22 txn; note: % of control where 0% means no effect
Target sequence (P08659 whole entry, looked up): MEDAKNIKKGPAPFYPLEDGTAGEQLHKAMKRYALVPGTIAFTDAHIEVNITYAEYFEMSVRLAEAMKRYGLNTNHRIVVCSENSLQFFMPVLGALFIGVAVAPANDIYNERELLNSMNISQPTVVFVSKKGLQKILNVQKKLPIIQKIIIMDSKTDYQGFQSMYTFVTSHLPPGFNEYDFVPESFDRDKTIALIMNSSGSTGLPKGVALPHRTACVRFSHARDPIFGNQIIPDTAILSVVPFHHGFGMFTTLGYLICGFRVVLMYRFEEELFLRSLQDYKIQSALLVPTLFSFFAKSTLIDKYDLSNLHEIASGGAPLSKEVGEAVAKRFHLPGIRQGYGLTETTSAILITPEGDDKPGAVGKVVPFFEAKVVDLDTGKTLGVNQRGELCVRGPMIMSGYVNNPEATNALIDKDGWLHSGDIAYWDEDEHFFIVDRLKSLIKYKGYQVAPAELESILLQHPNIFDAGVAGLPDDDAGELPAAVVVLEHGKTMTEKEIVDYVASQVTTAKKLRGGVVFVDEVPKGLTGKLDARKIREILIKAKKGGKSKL
S16 viab conf = confirmation of cytotoxicity in S16 Pmp22-F2sN Schwann cells (luciferase reporters placed in the Pmp22 gene); shares compounds with PMP22 txn; S16 Schwann cells viability, CellTiter-Glo ATP luminescence, 24 h; Potency, µM (highest dose often 57.5 µM), for the others: at the top dose activity change, negative = viability loss, hits mostly cytotoxic; 690 compounds, 7% hits; note: potency is the fitted concentration of half-maximal effect; % is set by controls: 0 for no effect and ±100 for the full control effect
PMP22 txn cnf = confirmation of modulators of PMP22 gene transcription in S16 cells; shares compounds with PMP22 txn; S16 Schwann cells Pmp22-F2sN, dual luciferase, 24 h; Potency, µM (top dose mostly 57.5 µM), without a hit: at the highest dose activity change, negative = inhibition, usual class: inhibitors; 690 compounds, 22% hits; active = clear falling dose curves in both reporters; inconclusive = both reporters move, but less clearly or upward; inactive = either reporter flat; the % is the FLuc reporter signal; note: potency is the fitted concentration of half-maximal effect
PMP22 HiBiT cnf = confirmation of modulators of rat PMP22 protein expression | shares compounds with PMP22 txn | S16 Schwann cells Pmp22-HiBiT, luminescence, 48 h | Potency, µM (titrated, usually from 27.9 µM), inactives show at the top dose activity change, negative = inhibition, usual class: inhibitors | 95 tested, under 10 active | AID 1508647
Target sequence (P25094 whole entry, looked up): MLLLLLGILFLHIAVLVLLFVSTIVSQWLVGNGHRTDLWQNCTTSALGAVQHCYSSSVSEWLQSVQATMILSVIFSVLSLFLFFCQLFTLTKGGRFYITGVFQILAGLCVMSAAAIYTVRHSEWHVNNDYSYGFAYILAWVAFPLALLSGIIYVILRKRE
An asterisk follows results filed as active; i = inactive; ? = inconclusive; . = no result given. Sampled rows, rich in hits. Any-hit rate of the full collection: about 3.6%. Unless noted, calls come from the whole dose curve; as a rule, active = well fitted curve in the direction sought with a large enough effect; inconclusive = small, poorly fitted or top-dose-only effect, or another doubt; inactive = no such curve, though single readings can be large; an effect the other way counts as inactive or inconclusive.

SMILES	PMP22 txn	HTT-AS promoter	S16 viability	pS6 MEF inh	HTT prom inh	OvCa metastasis	NLuc sat counter	NLuc Km counter	FLuc ctr PMP22	S16 viab conf	PMP22 txn cnf	others
CCc1ccc(OCC(=O)Nc2cc3oc4ccccc4c3cc2OC)cc1	6.45µM*	-3.4%	4.4%	1.2%	1.8%	i	5.5%	2.0%	3.1%	-13.0%	18.3µM*	PMP22 HiBiT cnf=10.8%
Cc1ccc(CCNC(=O)C2CCCN(Cc3nc(-c4cccc(Cl)c4)oc3C)C2)cc1 (configuration not stated)	?	-64.5%	?	0.8%	-23.2%	-43.5%	.	.	.	.	.
CCN(CC)CCNC(=O)c1cc(-c2ccc(Br)s2)nc2ccccc12	20µM*	-19.7%	31.6µM*	?	-28.4%	10µM*	-13.1%	?	-16.2%	?	17.3µM*	PMP22 HiBiT cnf=-2.1%
CC1=Nc2cc(C(=O)NCCc3ccc(Cl)cc3)ccc2Sc2c(C)ccc(C)c21	7.81µM*	-42.1%	-7.4%	-11.2%	?	i	-4.8%	3.6%	2.2%	?	?
COc1ccc(Cc2ccc(NC(N)=O)cc2)cc1-c1cccc(Cl)c1	.	-30.7%	.	.	-2.1%	2.9%	.	.	.	.	.
O=C(CCCCCCC(=O)Nc1cccnc1)NO	.	-86.9%	.	.	182.4%	-19.0%	.	.	.	.	.
CC1=Nc2cc(C(=O)NCCc3ccccc3)ccc2Sc2c(C)ccc(C)c21	2.73µM*	-39.9%	-2.7%	-12.7%	?	1.9%	-5.0%	3.8%	-10.7%	?	?
CCOc1ccc(-n2ccnc2SCC(=O)Nc2nc3ccc(C)cc3s2)cc1	8.91µM*	-16.0%	2.9%	-16.3%	?	3.7%	-1.6%	?	-6.5%	-1.0%	-20.9%
O=C(C1CCN(c2ncnc3c2nc2n3CCCCC2)CC1)N1CCN(c2cccc(Cl)c2)CC1	?	-47.8%	-27.6%	-10.4%	?	-29.8%	.	.	.	.	.
CC(C)c1ccc(-c2nc(C(N)=O)c3c(n2)n(-c2ccc4c(c2)OCO4)c(=O)n3C)cc1	?	-4.1%	16.6%	-9.8%	-7.0%	21.5%	.	.	.	.	.
COc1ccc(Cl)cc1NC(=O)CSC1=Nc2ccccc2C2=NC(CCC(=O)NCc3ccco3)C(=O)N12 (configuration not stated)	20µM*	-15.9%	?	-6.7%	-10.9%	2.9%	?	?	-7.5%	-18.5%	?
C[C@@]1(C(=O)Nc2ccc(F)nc2)CCCN1c1nc(Nc2cc(C3CC3)[nH]n2)c2cccn2n1	.	-45.8%	.	.	?	-26.0%	.	.	.	.	.
COc1ccc(Cl)cc1NC(=O)CSc1nc2ccccc2nc1N1CCCCC1	12.7µM*	-17.3%	8.4%	-1.5%	-16.0%	3.8%	-8.7%	8.9%	-3.8%	-9.3%	-33.4%
C[C@]1(CO)CN(c2cc(C(=O)Nc3ccc4c(c3)-c3c(c(C(N)=O)nn3-c3ccc(F)cc3)CC4)c(Cl)cn2)C[C@@]1(C)CO	.	-41.8%	.	.	?	-0.4%	.	.	.	.	.
O=C(NCc1ccccc1)c1cccc(Nc2nc3ccccc3n3nnnc23)c1	12.7µM*	-3.5%	?	-3.0%	19.1%	6.5%	-1.5%	1.8%	7.3%	21.7µM*	13.7µM*
Cc1ccc(CN2C(=O)C(O)(c3c(C)[nH]c4ccccc34)c3ccccc32)cc1 (configuration not stated)	8.16µM*	-19.9%	4.8%	?	-15.3%	i	?	?	3.5%	7.8%	17.2µM*	PMP22 HiBiT cnf=-9.2%
COc1cc2c(cc1OC)C(COc1ccc3c(C)cc(=O)oc3c1)N(C(=O)c1ccc(C)cc1)CC2 (configuration not stated)	?	-17.8%	?	-9.3%	-28.8%	10.2%	-11.2%	1.3%	1.5%	0.2%	?
CCC1=Nc2cc(C(=O)NCCc3ccc(OC)c(OC)c3)ccc2Sc2ccccc21	?	-38.0%	-0.5%	0.6%	?	73.4%	.	.	.	.	.
COc1cc2nccc(Oc3ccc(NC(=O)Nc4cc(C)on4)c(Cl)c3)c2cc1OC	.	-43.7%	.	.	?	4.6%	.	.	.	.	.
COc1cc2c(cc1OC)C(COc1ccc3c(C)cc(=O)oc3c1)N(C(=O)c1ccc(C)c(C)c1)CC2 (configuration not stated)	?	17.1%	-9.8%	?	-7.7%	-1.8%	.	.	.	.	.
Cc1ccc(C)c(NC(=O)NCc2ccc3c(c2)CCN3C(=O)c2ccccc2)c1	11.0%	-27.1%	-12.7%	3.3%	?	2.8%	.	.	.	.	.
COc1ccc(Br)c2c1-c1nc(NC(=O)c3cccc(C)c3)sc1C2	11.3µM*	-18.4%	-3.5%	-3.3%	-7.4%	i	?	-19.3%	-13.4%	3.2%	?	PMP22 HiBiT cnf=32.8%
O=C(NCCCN1CCN(c2ccc(F)cc2)CC1)Nc1ccccc1Cl	13.4µM*	-17.1%	-22.4%	-9.0%	-16.2%	?	?	-0.4%	5.6%	?	-13.9%
